In the library only some 5.7% were active in any assay of this set; here they are far more common.
Myeloid diff 2: myeloid differentiation induction; ER-HoxA9 myeloid progenitors, lysozyme-GFP differentiation, flow cytometry; calls only at 10 µM; hit rate 1% among 360,000;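 active means normalized GFP-positive differentiation at or above the plate's own cutoff, the solvent-only control mean plus 3 SD; inconclusive means no clear call, values can overlap the other calls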;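 further: cells exposed to compound for four days before flow analysis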
GRIN3A LBD mod: modulators (binders) of human NR3A ligand-binding domain; NR3A LBD differential scanning fluorimetry, Tm shift; 0% = protein alone, 100% = glycine-bound protein; Tm shift relative to glycine control, % at 25 µM; hit rate 2.5% among 340,000; AID 1259313;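 active means melting temperature shift of at least 10% of the positive control shift, at one fixed dose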
rCAG binder: molecules binding r(CAG) RNA repeats; r(CAG) RNA repeat, TO-PRO-1 dye displacement fluorescence; inhibition, % at 3 µM; hit rate 1.3% among 370,000;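 active means inhibition above the plate cutoff, the mean of all test compounds on that plate plus 3 SD, cut at about 35% in these data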;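 further: 0% = DMSO alone and 100% = 100 µM mitoxantrone as full dye displacement; higher means more dye released from RNA so lower well fluorescence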
MPTP block: inhibitors of mitochondrial permeability transition pore; isolated mouse mitochondria, Ca2+ swelling absorbance, 30 min; inhibition, % at 10 µM; hit rate 1.4% among 360,000;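 active means inhibition of 50% or more, scaled per plate between neutral and stimulator controls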;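 further: 0% = DMSO wells given calcium and 100% = 1 mM EGTA wells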
FAS TE block: inhibitors of human fatty acid synthase thioesterase domain | recombinant FAS-TE, OMFH fluorogenic substrate, fluorescence endpoint | inhibition, % at 15 µM | hit rate 0.67% among 360,000 | AID 602261;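 active means compounds whose normalised, plate-corrected inhibition of enzyme fluorescence in the single-dose primary screen is 50% or more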;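 further: 0% = DMSO with enzyme and 100% = substrate without enzyme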
Rh123 counter: membrane potential counter-screen of mitochondrial pore inhibitors; shares compounds with MPTP block; isolated mitochondria, Rhodamine 123 fluorescence; inhibition, % at 10 µM; hit rate 78% among 5,000; AID 624504; in the data active means inhibition above about 22%;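 further: 0% = DMSO vehicle and 100% = positive control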
MPTP swell DR: MPTP inhibition, dose response swelling confirmation; AID 651561; shares compounds with MPTP block; IC50, µM; isolated mitochondria swelling, absorbance; hit rate 58% among 780; in the data active means IC50 below about 20 µM
MPTP counter DR: active in counter-screen for permeability transition pore inhibitors | shares compounds with MPTP block | isolated mitochondria counterscreen, fluorescence read-out | IC50, µM | hit rate 49% among 780 | AID 651564; in the data active means IC50 below about 80 µM
The depositor's hits bear a star; i = inactive; u = inconclusive; x = no result given; + = active, no number.

SMILES	Myeloid diff 2	GRIN3A LBD mod	rCAG binder	MPTP block	FAS TE block	Rh123 counter	others
N#CCSc1n[nH]c2nc3c(c(=O)n12)C1(CCCCC1)Cc1ccccc1-3	i	-3	23	70*	-6	64*
Cc1nn(-c2ccccc2)c(C)c1/C=N/NC(=O)CSc1nc2ccccc2c(=O)n1-c1ccc(Br)cc1	i	-2	0	1	-11	x
CC(=O)N1CCN(C(=O)c2ccc(CNC(=O)c3cccc(Br)c3)cc2)CC1	x	x	0	x	x	x
CN(C)S(=O)(=O)Oc1ccc(C(=O)Nc2cccc(Cl)c2)cc1	i	-9	-4	4	11	x
C[C@H](CO)N1C[C@H](C)[C@H](CN(C)S(=O)(=O)c2cccs2)Oc2ncc(Br)cc2C1=O	x	x	4	x	x	x
CCc1nn(CC(=O)NCCCN(C)Cc2ccccc2)c(=O)c2cc3sc(C)cc3n12	i	-2	-6	-2	-1	x
COc1ccc(Cc2nnc(Nc3ccc(Cl)cc3)[nH]c2=O)cc1	i	-1	24	84*	-28	67*
COC(=O)c1c(NC(=O)c2nc3ccccc3s2)sc2c1CC(C)(C)NC2(C)C	i	0	6	60*	12	-9	MPTP swell DR=i;MPTP counter DR=>80
CC(C)(C)C(=O)Nc1nnc([C@H]2C[C@H](O)[C@@H](CO)O2)s1	i	x	0	1	-6	x
COC(=O)C(NC(=O)c1ccc(F)cc1)(Nc1ncc(S(=O)(=O)c2ccc([N+](=O)[O-])cc2)s1)C(F)(F)F (stereo not drawn)	i	0	9	90*	35	88*
O=C(CSc1nnc(-c2cccnc2)s1)Nc1ccnc2ccccc12	i	1	3	104*	-13	73*
c1csc(CNc2ncnc3sccc23)c1	i	2	3	90*	-5	73*
CCOC(=O)[C@@H]1[C@H]2COc3ccccc3[C@H]2N2C(=O)N(c3ccc(C(F)(F)F)cc3)C(=O)[C@]12C	i	-3	-3	95*	41	118*
O=C(Nc1ccc(C(=O)N2CCCCC2)cc1)c1cccs1	x	-1	-2	1	-2	x
O=c1ccn(C2CCCO2)c(=O)[nH]1 (stereo not drawn)	i	-3	2	-2	-4	x
Cc1c(C)n(Cc2ccccc2)c2ccc(C(=O)O)cc12	i	0	3	2	-2	x
CCOC(=O)c1[nH]c2ccccc2c1NC(=O)NC(C)C	i	-1	3	2	-4	x
COc1ccc2c(c1)[nH]c1c(N3CCN(Cc4ccc5c(c4)OCO5)CC3)ncnc12	i	-10	-1	88*	7	91*
O=C1NC(=O)C2C3C=CC(C12)C1C(=O)NC(=O)C31 (stereo not drawn)	x	x	1	x	x	x
C/C(=N\NC(=O)c1ccn(C)n1)c1ccco1	i	-1	-2	-1	-7	x
O=[N+]([O-])c1cc(S(=O)(=O)C(F)(F)F)ccc1Sc1nc2ccccc2s1	u	-25	0	-6	36	x
Cc1ccc(NS(=O)(=O)c2ccc(NC(=O)c3ccccc3C(=O)O)cc2)c(C)c1	i	1	1	3	-7	x
O=C1N/C(=C/c2cccs2)C(=O)N1Cc1ccccc1F	i	-2	0	2	-8	x
Cc1ccc(SCc2nc3ccccc3n2CC(=O)Nc2ccc(Cl)cc2)cc1	i	-1	19	87*	18	87*
O=S(=O)(Nc1nc2ccccc2nc1Nc1cccc(S(=O)(=O)N2CCCCC2)c1)c1ccccc1	i	13*	31	55*	30	44*
SMILES	Myeloid diff 2	GRIN3A LBD mod	rCAG binder	MPTP block	FAS TE block	Rh123 counter	others
CCOc1cc(N2CCOCC2)c(OCC)cc1NC(=O)CN1C(=O)NC(C)(c2ccc(OC)cc2)C1=O (stereo not drawn)	i	0	0	-2	-4	x
CC(C)CN1C(=O)[C@]2(CC(=O)N(C)C2c2ccccc2)c2cc(-n3cc(CO)nn3)ccc21 (stereo partly drawn)	x	x	0	x	x	x
O=C(CCCN1CCN(c2ccccc2)CC1)c1ccc(F)cc1	i	x	-1	-1	-1	x
COc1ccccc1OCCCCOc1ccccc1C(C)=O	i	-8	2	61*	12	61*
COc1ccc(-c2cc(NC(=O)Cc3c[nH]c4ccccc34)ccc2Nc2cccnc2)cc1F	x	x	13	x	x	x
CSc1cccc(NC(=O)/C=C/c2ccccc2)c1	i	17*	5	52*	20	53*
Oc1ccc(Cl)cc1-c1cc(-c2cccc(Br)c2)n[nH]1	i	31*	27	89*	21	68*
O=C(CSc1nc2ncccc2[nH]1)Nc1ccc2c(c1)OCO2	i	2	-2	2	-6	x
Cc1ccccc1NC1=C/C(=N\S(=O)(=O)c2ccc(C(=O)O)cc2)c2ccccc2C1=O	i	-4	32	7	5	x
Cc1onc(-c2ccccc2)c1C(=O)NCCCc1ccccc1	i	-1	0	0	-2	x
Cc1cc(O)c2c(c1)C(=O)c1cc(O)cc(O)c1C2=O	i	10*	21	50*	15	80*
CCN(C)C(=O)CN1C(=O)C2CCCCN2C(=O)c2ccccc21 (stereo not drawn)	x	x	6	x	x	x
CC1(C)CC(C(CC(=O)O)c2ccccc2)CCO1 (stereo not drawn)	i	-1	-1	0	-11	x
CC1CCCN(C(=O)c2ccc(S(=O)(=O)N3CCC(c4nc5ccccc5s4)CC3)cc2)C1 (stereo not drawn)	i	2	-1	16	12	x
O=C(/C=C(\Nc1cc(Cl)c(F)c(Cl)c1)c1ccccc1)c1ccccc1	x	x	1	x	x	x
Cc1ccc(C(C)C)c(OCC(O)CN2CCc3ccccc3C2)c1 (stereo not drawn)	i	3	-5	98*	8	92*
CCc1ccc(NC(=O)C2(c3ccccc3)CC2(Cl)Cl)cc1 (stereo not drawn)	i	-3	2	53*	22	72*
Cc1cc(NS(=O)(=O)c2ccc(NC(=O)CSc3nnc(-c4cccnc4)n3-c3ccccc3)cc2)nc(C)n1	x	x	14	x	x	x
COc1ccc(NC(=O)Cn2nnc(-c3ccccc3NS(=O)(=O)c3ccc(OC)cc3)n2)cc1	i	1	0	3	-5	x
Cc1ccc(NC(=O)OC2CC3CC2[C@H]2CCCCN2C3)cc1 (stereo partly drawn)	x	x	3	x	x	x
Cc1cc(N=NC(=O)c2ccccc2O)c2ccccc2c1O	i	1	4	74*	-3	91*
Cc1cccc(Cn2cc(COC(=O)N(C)Cc3ccccc3)nn2)c1	x	x	-1	x	x	x

From PubChem BioAssay
